Test results as given in the supplement of paper PMC7595190.
A number with no mark means an inactive call.

System: MV4-11
Experiment: CellTox Green cytotoxicity fluorescence relative to DMSO vehicle (fold of vehicle RFU); higher = more cell death (loss of membrane integrity), active = 2 or more
Description: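 Paediatric AML cell lines (MV4-11, CMK, Kasumi-1; 4x10^4 cells/well, 96-well) treated with single compounds from the Selleckchem apoptosis library at 0.01, 0.1 and 1 µM. Cytotoxicity was read with CellTox Green (RFU, Ex 485/Em 520) at 24, 48 and 72 h and normalised to the 0.1% DMSO vehicle. Normalised RFU >= 2 was taken as a successful, cell-killing treatment.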

CC[C@H](C)[C@@H]([C@@H](CC(=O)N1CCC[C@H]1[C@H](OC)[C@@H](C)C(=O)N[C@H](C)[C@@H](O)c1ccccc1)OC)N(C)C(=O)[C@@H](NC(=O)[C@@H](NC)C(C)C)C(C)C [Monomethyl auristatin E]
CellTox Green cytotoxicity fluorescence (0.01 µM, 24 h): 1.19 | CellTox Green cytotoxicity fluorescence (0.01 µM, 48 h): 2.42 (active) | CellTox Green cytotoxicity fluorescence (0.01 µM, 72 h): 2.81 (active) | CellTox Green cytotoxicity fluorescence (0.1 µM, 24 h): 1.3 | CellTox Green cytotoxicity fluorescence (0.1 µM, 48 h): 2.48 (active) | CellTox Green cytotoxicity fluorescence (0.1 µM, 72 h): 2.73 (active) | CellTox Green cytotoxicity fluorescence (1 µM, 24 h): 1.58 | CellTox Green cytotoxicity fluorescence (1 µM, 48 h): 2.5 (active) | CellTox Green cytotoxicity fluorescence (1 µM, 72 h): 2.74 (active)

CN[C@@H]1C[C@H]2O[C@@](C)([C@@H]1OC)n1c3ccccc3c3c4c(c5c6ccccc6n2c5c31)C(=O)NC4 [Staurosporine]
CellTox Green cytotoxicity fluorescence (0.01 µM, 24 h): 0.985 | CellTox Green cytotoxicity fluorescence (0.01 µM, 48 h): 1.41 | CellTox Green cytotoxicity fluorescence (0.01 µM, 72 h): 1.83 | CellTox Green cytotoxicity fluorescence (0.1 µM, 24 h): 1.01 | CellTox Green cytotoxicity fluorescence (0.1 µM, 48 h): 1.48 | CellTox Green cytotoxicity fluorescence (0.1 µM, 72 h): 1.96 | CellTox Green cytotoxicity fluorescence (1 µM, 24 h): 1.36 | CellTox Green cytotoxicity fluorescence (1 µM, 48 h): 2.34 (active) | CellTox Green cytotoxicity fluorescence (1 µM, 72 h): 2.42 (active)

COc1cc([C@@H]2c3cc4c(cc3[C@H](O)[C@H]3COC(=O)[C@@H]23)OCO4)cc(OC)c1OC [Picropodophyllin]
CellTox Green cytotoxicity fluorescence (0.01 µM, 24 h): 0.934 | CellTox Green cytotoxicity fluorescence (0.01 µM, 48 h): 0.932 | CellTox Green cytotoxicity fluorescence (0.01 µM, 72 h): 0.939 | CellTox Green cytotoxicity fluorescence (0.1 µM, 24 h): 0.922 | CellTox Green cytotoxicity fluorescence (0.1 µM, 48 h): 0.924 | CellTox Green cytotoxicity fluorescence (0.1 µM, 72 h): 0.931 | CellTox Green cytotoxicity fluorescence (1 µM, 24 h): 1.28 | CellTox Green cytotoxicity fluorescence (1 µM, 48 h): 2.6 (active) | CellTox Green cytotoxicity fluorescence (1 µM, 72 h): 3.18 (active)

COc1cc(C)[nH]c(=O)c1CNC(=O)c1c(C)n([C@H](C)C2CCOCC2)c2ccccc12
CellTox Green cytotoxicity fluorescence (0.01 µM, 24 h): 0.942 | CellTox Green cytotoxicity fluorescence (0.01 µM, 48 h): 0.94 | CellTox Green cytotoxicity fluorescence (0.01 µM, 72 h): 0.941 | CellTox Green cytotoxicity fluorescence (0.1 µM, 24 h): 0.942 | CellTox Green cytotoxicity fluorescence (0.1 µM, 48 h): 0.951 | CellTox Green cytotoxicity fluorescence (0.1 µM, 72 h): 0.957 | CellTox Green cytotoxicity fluorescence (1 µM, 24 h): 0.942 | CellTox Green cytotoxicity fluorescence (1 µM, 48 h): 0.936 | CellTox Green cytotoxicity fluorescence (1 µM, 72 h): 0.948

Cn1c(COP(=O)(NCCBr)NCCBr)cnc1[N+](=O)[O-]
CellTox Green cytotoxicity fluorescence (0.01 µM, 24 h): 0.981 | CellTox Green cytotoxicity fluorescence (0.01 µM, 48 h): 0.971 | CellTox Green cytotoxicity fluorescence (0.01 µM, 72 h): 0.974 | CellTox Green cytotoxicity fluorescence (0.1 µM, 24 h): 0.97 | CellTox Green cytotoxicity fluorescence (0.1 µM, 48 h): 0.983 | CellTox Green cytotoxicity fluorescence (0.1 µM, 72 h): 1.04 | CellTox Green cytotoxicity fluorescence (1 µM, 24 h): 0.97 | CellTox Green cytotoxicity fluorescence (1 µM, 48 h): 1.38 | CellTox Green cytotoxicity fluorescence (1 µM, 72 h): 2.79 (active)
